Laboratory results from PubChem BioAssay AID1159580 (chemical genetic matrix, 2015).
About 2,000 (36%) of roughly 5,500 compounds were called active. Not shown: some 18% with an inconclusive outcome. Rule as the data show it: active = normalized growth mostly below about 0.91 (no sharp cut-off); inconclusive = no clear call, values can overlap the other calls; inactive = mostly above about 0.92. Some of the results follow.

Assay: chemical genetic growth profiling, strain panel (AID 1159580);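 also: tested at 20 µM; growth read once vehicle control cultures reached saturation at 30 °C; 1 = growth at the plate median or of vehicle wells; lower values mean less growth of the strain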
Conditions: growth OD

Measured: normalized growth

Nc1ccc(S(=O)(=O)Nc2nccs2)cc1
inactive: S. cerevisiae deletion strains, locus YJR075W, strain HOC1, stronger effect = lower value 1.01 | S. cerevisiae deletion strains, locus YKL009W, strain mrt4, stronger effect = lower value 0.999 | S. cerevisiae deletion strains, locus YKL068W, stronger effect = lower value 0.99 | S. cerevisiae deletion strains, locus YKL085W, strain MDH1 (second series), stronger effect = lower value 0.99 | S. cerevisiae deletion strains, locus YKL085W, strain MDH1, stronger effect = lower value 0.99 | S. cerevisiae deletion strains, locus YKL160W, strain elf1, stronger effect = lower value 1.02 | S. cerevisiae deletion strains, locus YKL190W, strain CNB1, stronger effect = lower value 1.01 | S. cerevisiae deletion strains, locus YKR001C, strain vps1, stronger effect = lower value 1.02 | S. cerevisiae deletion strains, locus YKR026C, strain gcn3, stronger effect = lower value 1.01 | S. cerevisiae deletion strains, locus YKR091W, strain srl3, stronger effect = lower value 1.01 | S. cerevisiae deletion strains, locus YLL001W, strain dnm1, stronger effect = lower value 1.02 | S. cerevisiae deletion strains, locus YLL026W, stronger effect = lower value 1.02 | S. cerevisiae deletion strains, locus YLL041C, strain sdh2, stronger effect = lower value 1.01 | S. cerevisiae deletion strains, locus YLR027C, strain aat2, stronger effect = lower value 1.02 | S. cerevisiae deletion strains, locus YLR039C, strain RIC1, stronger effect = lower value 1.04 | S. cerevisiae deletion strains, locus YLR058C, strain SHM2, stronger effect = lower value 1.01 | S. cerevisiae deletion strains, locus YLR102C, strain apc9, stronger effect = lower value 0.995 | S. cerevisiae deletion strains, locus YLR113W, strain HOG1, stronger effect = lower value 1.02 | S. cerevisiae deletion strains, locus YLR221C, strain rsa3, stronger effect = lower value 1 | S. cerevisiae deletion strains, locus YLR258W, strain gsy2, stronger effect = lower value 1.01 | S. cerevisiae deletion strains, locus YLR262C, strain YPT6 (second series), stronger effect = lower value 1.03 | S. cerevisiae deletion strains, locus YLR262C, strain YPT6, stronger effect = lower value 1.05 | S. cerevisiae deletion strains, locus YLR268W, strain sec22, stronger effect = lower value 0.948 | S. cerevisiae deletion strains, locus YLR320W, strain mms22, stronger effect = lower value 0.992 | S. cerevisiae deletion strains, locus YLR330W, strain CHS5, stronger effect = lower value 1.01 | S. cerevisiae deletion strains, locus YLR342W, strain FKS1 (second series), stronger effect = lower value 1.03 | S. cerevisiae deletion strains, locus YLR342W, strain FKS1, stronger effect = lower value 1.01 | S. cerevisiae deletion strains, locus YLR357W, strain rsc2, stronger effect = lower value 1.02 | S. cerevisiae deletion strains, locus YLR370C, strain arc18, stronger effect = lower value 1.02 | S. cerevisiae deletion strains, locus YLR371W, strain rom2, stronger effect = lower value 0.996 | S. cerevisiae deletion strains, locus YLR384C, strain iki3, stronger effect = lower value 1.02 | S. cerevisiae deletion strains, locus YLR418C, strain cdc73, stronger effect = lower value 0.997 | S. cerevisiae deletion strains, locus YML016C, strain PPZ1, stronger effect = lower value 1.01 | S. cerevisiae deletion strains, locus YML032C, strain rad52, stronger effect = lower value 0.98 | S. cerevisiae deletion strains, locus YML120C, strain ndi1, stronger effect = lower value 1.02 | S. cerevisiae deletion strains, locus YML124C, strain tub3, stronger effect = lower value 0.997 | S. cerevisiae deletion strains, locus YMR058W, strain fet3, stronger effect = lower value 1.02 | S. cerevisiae deletion strains, locus YMR078C, strain ctf18, stronger effect = lower value 0.994 | S. cerevisiae deletion strains, locus YMR125W, strain sto1, stronger effect = lower value 1 | S. cerevisiae deletion strains, locus YMR129W, stronger effect = lower value 1.01 | S. cerevisiae deletion strains, locus YMR205C, strain PFK2, stronger effect = lower value 1 | S. cerevisiae deletion strains, locus YMR223W, strain ubp8, stronger effect = lower value 1.01 | S. cerevisiae deletion strains, locus YMR231W, strain pep5, stronger effect = lower value 1.01 | S. cerevisiae deletion strains, locus YMR263W, strain SAP30, stronger effect = lower value 1.01 | S. cerevisiae deletion strains, locus YMR307W, strain GAS1, stronger effect = lower value 0.995 | S. cerevisiae deletion strains, locus YNL067W, strain RPL9B, stronger effect = lower value 1.02 | S. cerevisiae deletion strains, locus YNL071W, strain lat1, stronger effect = lower value 1.01 | S. cerevisiae deletion strains, locus YNL128W, strain TEP1, stronger effect = lower value 1.01 | S. cerevisiae deletion strains, locus YNL153C, strain GIM3, stronger effect = lower value 1 | S. cerevisiae deletion strains, locus YNL183C, strain NPR1, stronger effect = lower value 0.948 | S. cerevisiae deletion strains, locus YNL209W, strain ssb2, stronger effect = lower value 1.02 | S. cerevisiae deletion strains, locus YNL233W, strain BNI4, stronger effect = lower value 0.99 | S. cerevisiae deletion strains, locus YNL248C, strain rpa49, stronger effect = lower value 0.998 | S. cerevisiae deletion strains, locus YNL250W, strain rad50, stronger effect = lower value 0.989 | S. cerevisiae deletion strains, locus YNL271C, strain bni1, stronger effect = lower value 0.992 | S. cerevisiae deletion strains, locus YNL298W, strain CLA4, stronger effect = lower value 1 | S. cerevisiae deletion strains, locus YNL307C, strain MCK1, stronger effect = lower value 0.995 | S. cerevisiae deletion strains, locus YNL322C, strain KRE1 (second series), stronger effect = lower value 1.02 | S. cerevisiae deletion strains, locus YNL322C, strain KRE1, stronger effect = lower value 1.01 | S. cerevisiae deletion strains, locus YNR049C, strain mso1, stronger effect = lower value 1.01 | S. cerevisiae deletion strains, locus YNR052C, strain pop2, stronger effect = lower value 1 | S. cerevisiae deletion strains, locus YOL006C, strain TOP1, stronger effect = lower value 1.01 | S. cerevisiae deletion strains, locus YOL012C, strain htz1 1.03 | S. cerevisiae deletion strains, locus YOL147C, strain pex11, stronger effect = lower value 0.992 | S. cerevisiae deletion strains, locus YOR001W, strain rrp6, stronger effect = lower value 1.03 | S. cerevisiae deletion strains, locus YOR061W, strain CKA2, stronger effect = lower value 1.01 | S. cerevisiae deletion strains, locus YOR069W, strain VPS5, stronger effect = lower value 1.01 | S. cerevisiae deletion strains, locus YOR070C, strain gyp1, stronger effect = lower value 1 | S. cerevisiae deletion strains, locus YOR080W, strain dia2, stronger effect = lower value 1.01 | S. cerevisiae deletion strains, locus YOR083W, strain WHI5, stronger effect = lower value 0.98 | S. cerevisiae deletion strains, locus YOR106W, strain vam3, stronger effect = lower value 1.04 | S. cerevisiae deletion strains, locus YOR136W, strain idh2, stronger effect = lower value 0.993 | S. cerevisiae deletion strains, locus YOR144C, strain elg1, stronger effect = lower value 1 | S. cerevisiae deletion strains, locus YOR184W, strain ser1, stronger effect = lower value 1 | S. cerevisiae deletion strains, locus YOR231W, strain MKK1, stronger effect = lower value 1.05 | S. cerevisiae deletion strains, locus YOR265W, strain rbl2, stronger effect = lower value 1.02 | S. cerevisiae deletion strains, locus YOR270C, strain vph1, stronger effect = lower value 1.03 | S. cerevisiae deletion strains, locus YOR290C, strain snf2, stronger effect = lower value 0.997 | S. cerevisiae deletion strains, locus YOR316C, strain cot1, stronger effect = lower value 0.999 | S. cerevisiae deletion strains, locus YPL051W, strain arl3, stronger effect = lower value 1.02 | S. cerevisiae deletion strains, locus YPL055C, strain LGE1, stronger effect = lower value 1.02 | S. cerevisiae deletion strains, locus YPL078C, strain atp4, stronger effect = lower value 1.02 | S. cerevisiae deletion strains, locus YPL106C, strain sse1, stronger effect = lower value 1.03 | S. cerevisiae deletion strains, locus YPL240C, strain hsp82, stronger effect = lower value 1.03 | S. cerevisiae deletion strains, locus YPL241C, strain CIN2, stronger effect = lower value 1.01 | S. cerevisiae deletion strains, locus YPL256C, strain CLN2, stronger effect = lower value 1.02 | S. cerevisiae deletion strains, locus YPR119W, strain clb2, stronger effect = lower value 0.992 | S. cerevisiae deletion strains, locus YPR141C, strain kar3, stronger effect = lower value 0.996 | S. cerevisiae deletion strains, locus YPR163C, strain tif3, stronger effect = lower value 1 | S. cerevisiae deletion strains, locus YPR167C, strain met16, stronger effect = lower value 1 | S. cerevisiae deletion strains, strain wtn01, stronger effect = lower value 0.997 | S. cerevisiae strains, strain wild type, stronger effect = lower value 0.997
